Measurements published in PubChem BioAssay AID504725 (Broad Institute, 2011).
Results with a measured potency or affinity are listed apart. Active and inactive are the calls of the source. How the calls were made is not given here.

Biological target: KSHV LANA C-terminal domain (residues 932-1162) binding to LBS DNA (UniProt O40947)
Assay: KSHV LANA DNA-binding disruption – biochemical, fluorescence polarization, cherry-picked samples, dose response (AID 504725)
Conditions: MBP-C-LANA / FAM-LBS DNA fluorescence polarization, percent change from plate compound-well median; series mostly up to 35 µM

outcome, inactive:
CCCN(CCC)C(=O)C1c2ccccc2Oc2ccccc21
COc1cccc(NC(=O)CN(C)C(=O)c2cc3ccccc3cc2OC)c1
Cc1c(C)n(Cc2ccccc2)c2ncnc(Cl)c12
CC(C)CN(C(=O)CSc1nncn1C)C1CCS(=O)(=O)C1 (configuration not stated)
Cc1ccc(C(CC(=O)N2CCCCC2)c2ccccc2)c(O)c1C (configuration not stated)
C/C(=N/NC(=O)c1cc(O)c(O)c(O)c1)c1ccc([N+](=O)[O-])cc1
O=C(O)c1ccccc1NS(=O)(=O)c1ccc(N/N=C/c2ccc(O)c(O)c2)c([N+](=O)[O-])c1
C=CC[C@@H](CC(=O)N(CCO)Cc1ccccc1)C(=O)NC[C@H](OC(=O)[C@@H](CC=C)CC(=O)OC(C)(C)C)c1ccccc1
COc1cc(CN2CC(=O)N(c3cc(Cl)ccc3C)C2=S)cc(OC)c1OC
COc1ccc(Cn2nnc3c(=O)[nH]c(C4CCCN(C(=O)c5ccccc5)C4)nc32)cc1 (configuration not stated)
CCOCCCn1c(SCC(=O)NC(C)(C)C)nc2ccccc2c1=O
Cc1nn(CC(=O)c2ccc(Br)s2)c(C)c1[N+](=O)[O-]
Cc1ccc(C(=O)c2coc3ccc(O)c(Cl)c23)cc1
COc1ccccc1CNC(=O)CCS(=O)(=O)c1cccs1
CCN(C(=O)COC(=O)c1ccc([N+](=O)[O-])o1)C1CCCCC1
COc1cc(NC(=O)c2ccc(CNc3c(N4CCCC4)c(=O)c3=O)cc2)cc(OC)c1OC
COC(=O)c1cccc(COC(=O)c2ccccc2NC(=O)c2ccco2)c1
Nc1nc(C(F)(F)F)cc(=O)[nH]1
NC(=O)C1=NOC(CNc2ncc(C(F)(F)F)cc2Cl)C1 (configuration not stated)
COc1ccc(-c2nc(C(=O)O)cs2)cc1OC
CC(C)c1ccc(NC(=O)Cn2c(=O)oc3cccnc32)cc1
COc1ccc2[nH]c3c(C)c4cc[n+](C)cc4c(C)c3c2c1
O=c1nc(N2CCOCC2)ccn1-c1nc(-c2ccccc2)sc1-c1ccccc1
Cn1c(N)c(C(=O)COC(=O)c2ccc(Cl)c(S(=O)(=O)N3CCCC3)c2)c(=O)n(C)c1=O
COc1cc(SC)ccc1C(=O)OCC(=O)N1CCN(C(C)=O)CC1
CCc1nnc(NC(=O)c2cccc(S(=O)(=O)N(C)c3ccccc3)c2)s1
Cc1noc(C)c1C(=O)N1CCN(c2ccc(OCc3ccccc3)cc2)CC1
Cc1ccc(N2CC(C(=O)Nc3nnc(SCC(=O)Nc4nc(C)cs4)s3)CC2=O)cc1 (configuration not stated)
CN1CCN(CCCNC(=O)c2cc3c(-c4ccc(Cl)cc4)nn(C)c3s2)CC1
COc1ccc(NC(=O)CO/N=C2/CCCc3nonc32)c(OC)c1
O=C(O)CN1C(=O)/C(=C\c2cc(Br)ccc2OCc2ccc([N+](=O)[O-])cc2)SC1=S
CCOc1ccc(S(=O)(=O)N(C)c2ccc(OCC(=O)NC3=NCCS3)cc2)cc1
CCOC(=O)CN1NC2(CCCCCC2)NC1=S
Cc1ccc(NC(=O)c2ccc(Cl)c(S(=O)(=O)N3CCc4ccccc43)c2)nc1
CC1Cc2ccccc2N1C(=O)CCS(=O)(=O)c1cccs1 (configuration not stated)
O=C(NCc1cccnc1)C(=O)C1C(=O)Nc2ccccc21 (configuration not stated)
CC(=O)O[C@@H]1[C@@H](OC(C)=O)[C@H](n2ccc3cc([N+](=O)[O-])ccc32)OC[C@@H]1OC(C)=O
